Data on ten compounds can be found in PubChem BioAssay (EPA / NIEHS).

For orientation: AC50 means the concentration giving half of the maximal activity seen.

In assay [1] the target is Paired box protein Pax-6 (Homo sapiens) (UniProt P26367). Briefly: ATG_Pax6_CIS: Attagene CIS-FACTORIAL HepG2 Assay for human Paired Box 6 (PAX6) (AID 2282956). As to conditions: HepG2 CIS-FACTORIAL PAX6 reporter transcription, RNA readout; actives raise or lower the signal. Put shortly: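 Values derive from bidirectional curve fitting of reporter mRNA signal relative to DMSO. HepG2 cells bearing transfected cis-regulated MRTUs were exposed for 24 h; transcripts were read by RT-PCR and capillary electrophoresis.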

Assay [2] in a line: ATG_PXRE_CIS: Attagene CIS-FACTORIAL HepG2 Assay for human Pregnane X Receptor Element (PXRE) (AID 2282957). As to conditions: HepG2 Attagene CIS-FACTORIAL PXRE reporter, mRNA; actives raise or lower the signal. A digest of the protocol: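 Bidirectional activity, baselined to DMSO, derived from reporter mRNA fluorescence (RT-PCR plus capillary electrophoresis) in HepG2 cells bearing cis-promoter reporter units, 24 h exposure.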

The nature of assay [3]: ATG_PPRE_CIS: Attagene CIS-FACTORIAL HepG2 Assay for human Peroxisome Proliferator-activated Response Element (PPRE) (AID 2282958). The note with it: HepG2 PPRE cis-element reporter, Attagene transcription factor profiling; actives raise or lower the signal. A digest of the protocol: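 HepG2 cells transiently transfected with multiplexed cis-element reporter units measure endogenous transcription factor activity. After 24 h compound exposure, reporter mRNA is quantified by RT-PCR, 6-FAM labeling, HpaI digestion and capillary electrophoresis; bidirectional fits are made against DMSO baseline.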

Assay [4] is described as follows: ATG_Sox_CIS: Attagene CIS-FACTORIAL HepG2 Assay for human SRY-box transcription factor (SOX) (AID 2282960). The note with it: HepG2 Attagene cis-factorial SOX reporter, mRNA; actives raise or lower the signal. A digest of the protocol: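 HepG2 cells transiently transfected with cis-element-driven multiple reporter transcription units, dosed 24 h; reporter mRNA measured by RT-PCR, FAM labelling, HpaI digestion and capillary electrophoresis. Bidirectional fit versus DMSO baseline.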

Assay [5] deals with Transcription factor Sp1 (Homo sapiens) (UniProt P08047). Briefly: ATG_Sp1_CIS: Attagene CIS-FACTORIAL HepG2 Assay for human Specificity Protein 1 (Sp1) (AID 2282961). The note with it: HepG2 Sp1 cis-reporter transcription, actives raise or lower the signal. Put shortly: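 HepG2 cells transiently transfected with multiple reporter transcription units driven by cis-regulatory elements; Sp1-responsive reporter mRNA measured 24 h after dosing by RT-PCR and capillary electrophoresis fluorescence, fitted bidirectionally against DMSO baseline.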

Assay [6] is described as follows: ATG_SREBP_CIS: Attagene CIS-FACTORIAL HepG2 Assay for human Sterol Regulatory Element Binding (SREBP) (AID 2282962). As to conditions: HepG2 Attagene cis-factorial SREBP reporter, mRNA; actives raise or lower the signal. A digest of the protocol:
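Values derive from bidirectional curve fitting with DMSO as baseline. The underlying measurement is reporter mRNA from cis-element-regulated units in transiently transfected HepG2, quantified by RT-PCR and capillary electrophoresis after 24 h exposure.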

Assay [7] is described as follows: ATG_TA_CIS: Attagene CIS-FACTORIAL HepG2 Assay for human TA Basal Promoter (AID 2282964). The note with it: HepG2 Attagene CIS-factorial TA basal promoter reporter; actives raise or lower the signal. A digest of the protocol: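 HepG2 cells transiently transfected with multiple reporter units under cis promoter elements, reporting endogenous transcription factor activity; this endpoint tracks the TA basal promoter as background control. Reporter mRNA after 24 h dosing measured by RT-PCR/capillary electrophoresis; bidirectional fits versus DMSO.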

Assay [8] can be described thus: ATG_TCF_b_cat_CIS: Attagene CIS-FACTORIAL HepG2 Assay for human T-Cell-Factor with beta-catenin (TCF/b-cat) (AID 2282965). The note with it: HepG2 TCF/beta-catenin cis-reporter transcription, actives raise or lower the signal. Put shortly:
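Endogenous transcription factor activity is captured through cis-promoter reporter constructs transiently introduced into human HepG2 liver cells. Induced reporter mRNA is measured after 24 h and fitted bidirectionally relative to DMSO.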

Assay [9] in a line: ATG_TAL_CIS: Attagene CIS-FACTORIAL HepG2 Assay for human TAL Basal Promoter (AID 2282966).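 Note: background control endpoint measuring basal TAL promoter reporter mRNA not a specific factor.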 The note with it: HepG2 Attagene cis-factorial TAL promoter reporter; actives raise or lower the signal. A digest of the protocol:
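Human hepatoma HepG2 cells, transfected with promoter-regulated reporter units, were treated 24 h. Reporter transcript levels, measured through RT-PCR and capillary electrophoresis, were fitted for gain or loss relative to DMSO.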

Assay [10] in a line: ATG_TGFb_CIS: Attagene CIS-FACTORIAL HepG2 Assay for human Transforming Growth Factor (TGF) (AID 2282967). The note with it: HepG2 Attagene CIS TGFb reporter, mRNA transcription; actives raise or lower the signal. Put shortly: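 HepG2 cells transiently transfected with cis-promoter-driven multiple reporter units measure endogenous TF activity; reporter mRNA quantified at 24 h by RT-PCR, FAM labeling, HpaI digestion and capillary electrophoresis. Bidirectional fit vs DMSO.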

A short description of assay [11]: ATG_VDRE_CIS: Attagene CIS-FACTORIAL HepG2 Assay for human Vitamin D Receptor Element (VDRE) (AID 2282968). As to conditions: HepG2 VDRE cis-reporter transcription, actives raise or lower the signal. A digest of the protocol: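 Readout is VDRE-driven reporter mRNA reflecting endogenous factor activity in human HepG2 cells, sampled 24 h post-dose. Quantification used labelled RT-PCR products separated by capillary electrophoresis; bidirectional analysis relative to DMSO.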

Assay [12] concerns the target Estrogen receptor (Homo sapiens) (UniProt P03372). Kind of assay: ATG_ERa_TRANS: Attagene TRANS-FACTORIAL HepG2 Assay for human Estrogen Receptor alpha (ERa) (AID 2282970; active = hit-call score of the fitted dose curve at least 0.9, where 1 is the maximum). The note with it: HepG2 Attagene TRANS ERa GAL4 reporter, mRNA. A digest of the protocol:
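Signal derives from fluorescence of labelled reporter PCR fragments separated by capillary electrophoresis. HepG2 cells transiently carrying multiple GAL4-UAS reporter units were treated 24 hours, and induction above DMSO baseline was fitted as activity.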

The target in assay [13] is X-box-binding protein 1 (Homo sapiens) (UniProt P17861). Briefly: ATG_Xbp1_CIS: Attagene CIS-FACTORIAL HepG2 Assay for human X-box Binding Protein 1 (XBP1) (AID 2282972). The note with it: HepG2 XBP1 cis-element reporter, Attagene multiplex; actives raise or lower the signal. Put shortly: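 Human hepatoma HepG2, cis-element reporter system, 24 h treatment; mRNA quantified by RT-PCR/CE fluorescence; fit relative to DMSO.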

Assay [14] can be described thus: ATG_M_19_TRANS: Attagene TRANS-FACTORIAL HepG2 Assay for M19 Transcription Factor (Internal Marker) (AID 2282974; active = hit-call score of the fitted dose curve at least 0.9, where 1 is the maximum). The note with it: HepG2 Attagene TRANS-FACTORIAL M19 internal marker reporter. Put shortly: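 HepG2 cells transiently transfected with multiple GAL4-UAS reporter transcription units were exposed to chemicals for 24 h. Reporter mRNA was read by RT-PCR, 6-FAM primer extension, HpaI digestion and capillary electrophoresis; gain of signal fitted relative to DMSO.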

Assay [15] can be described thus: ATG_RORE_CIS: Attagene CIS-FACTORIAL HepG2 Assay for human RAR-related Orphan Receptor Element (RORE) (AID 2282959). As to conditions: HepG2 Attagene cis-factorial RORE reporter, mRNA; actives raise or lower the signal. A digest of the protocol: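 HepG2 cells transiently transfected with multiple cis-element reporter transcription units, exposed to chemical for 24 h. Reporter mRNA quantified by RT-PCR, 6-FAM primer-extension labeling, HpaI digestion and capillary electrophoresis; bidirectional fit versus DMSO baseline.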

Assay [16] deals with Signal transducer and activator of transcription 3 (Homo sapiens) (UniProt P40763). Kind of assay: ATG_STAT3_CIS: Attagene CIS-FACTORIAL HepG2 Assay for human Signal Transducer and Activator of Transcription 3 (STAT3) (AID 2282963). As to conditions: HepG2, Attagene cis-factorial STAT3 reporter transcription; actives raise or lower the signal. Put shortly:
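Readout is reporter transcript quantified by RT-PCR and capillary electrophoresis, with 6-FAM primer extension and HpaI digestion. Total RNA is taken 24 h after dosing transiently transfected HepG2 carrying cis-regulated reporter units. Bidirectional fit against DMSO.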

The nature of assay [17]: ATG_GAL4_TRANS: Attagene TRANS-FACTORIAL HepG2 Assay for GAL4 (Internal Marker) (AID 2282976; active = hit-call score of the fitted dose curve at least 0.9, where 1 is the maximum). As to conditions: HepG2 Attagene TRANS GAL4 internal marker reporter. A digest of the protocol:
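Liver HepG2 line bearing multiplexed GAL4-UAS reporter constructs; 24 h chemical treatment. Transcripts were quantified as fluorescent fragments on capillary electrophoresis after RT-PCR and HpaI cut, with activity fitted upward from DMSO.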

Assay [18] addresses Nuclear receptor subfamily 1 group I member 3 (Homo sapiens) (UniProt Q14994). Kind of assay: ATG_CAR_TRANS: Attagene TRANS-FACTORIAL HepG2 Assay for human Constitutive Androstane Receptor (CAR) (AID 2282969; active = hit-call score of the fitted dose curve at least 0.9, where 1 is the maximum;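 note: activators raise reporter mRNA above DMSO so AC50 marks induction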). As to conditions: HepG2 Attagene TRANS-FACTORIAL CAR reporter. A digest of the protocol:
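Signal is reporter mRNA induction relative to DMSO, measured 24 h after dosing by RT-PCR with fluorescent primer extension and capillary electrophoresis. Human HepG2 liver cells carried transiently transfected chimeric NR-Gal4/GAL4-UAS reporter constructs.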

Assay [19] addresses Steroid hormone receptor ERR1 (Homo sapiens) (UniProt P11474). Kind of assay: ATG_ERRa_TRANS: Attagene TRANS-FACTORIAL HepG2 Assay for human Estrogen-Related Receptor alpha (ERRa) (AID 2282971; active = hit-call score of the fitted dose curve at least 0.9, where 1 is the maximum). As to conditions: HepG2 Attagene TRANS reporter, ERRa transactivation. A digest of the protocol: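 Signal gain relative to DMSO for an ERRa-Gal4 chimeric receptor, read as reporter mRNA by RT-PCR/capillary electrophoresis. Human HepG2 liver cells, transient multiplex reporter transfection, 24 h chemical exposure.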

Each structure is given as a SMILES string. Inconclusive results are not listed. Calls of active or inactive are those of the source. Rule for the calls, unless noted: active = hit-call score of the fitted dose curve at least 0.9, where 1 is the maximum; inactive = score below 0.9.

Sequence of Transcription factor Sp1 (Homo sapiens) (P08047 whole entry, looked up): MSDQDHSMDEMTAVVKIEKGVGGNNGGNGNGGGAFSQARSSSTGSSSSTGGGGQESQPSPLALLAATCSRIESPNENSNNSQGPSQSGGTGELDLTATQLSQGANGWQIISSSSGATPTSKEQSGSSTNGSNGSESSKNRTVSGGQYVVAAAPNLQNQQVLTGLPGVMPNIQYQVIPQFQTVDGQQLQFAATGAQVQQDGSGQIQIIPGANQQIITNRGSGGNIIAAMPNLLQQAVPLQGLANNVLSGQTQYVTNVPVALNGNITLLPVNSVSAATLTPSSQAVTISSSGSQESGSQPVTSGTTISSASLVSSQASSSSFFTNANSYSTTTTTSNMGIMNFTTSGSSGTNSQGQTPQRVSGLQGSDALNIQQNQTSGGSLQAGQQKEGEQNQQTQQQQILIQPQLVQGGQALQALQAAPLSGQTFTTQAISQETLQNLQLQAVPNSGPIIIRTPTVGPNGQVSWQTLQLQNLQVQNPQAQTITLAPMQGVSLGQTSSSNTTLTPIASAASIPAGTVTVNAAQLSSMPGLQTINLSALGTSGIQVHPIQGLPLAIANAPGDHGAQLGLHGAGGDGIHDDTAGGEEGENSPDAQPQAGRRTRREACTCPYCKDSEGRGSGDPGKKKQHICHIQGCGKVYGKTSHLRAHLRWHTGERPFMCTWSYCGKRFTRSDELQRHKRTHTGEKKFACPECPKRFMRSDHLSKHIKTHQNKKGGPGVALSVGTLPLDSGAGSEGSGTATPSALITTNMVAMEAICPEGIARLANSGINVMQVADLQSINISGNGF
Sequence of Nuclear receptor subfamily 1 group I member 3 (Homo sapiens) (Q14994 whole entry, looked up, the tested form may be a part): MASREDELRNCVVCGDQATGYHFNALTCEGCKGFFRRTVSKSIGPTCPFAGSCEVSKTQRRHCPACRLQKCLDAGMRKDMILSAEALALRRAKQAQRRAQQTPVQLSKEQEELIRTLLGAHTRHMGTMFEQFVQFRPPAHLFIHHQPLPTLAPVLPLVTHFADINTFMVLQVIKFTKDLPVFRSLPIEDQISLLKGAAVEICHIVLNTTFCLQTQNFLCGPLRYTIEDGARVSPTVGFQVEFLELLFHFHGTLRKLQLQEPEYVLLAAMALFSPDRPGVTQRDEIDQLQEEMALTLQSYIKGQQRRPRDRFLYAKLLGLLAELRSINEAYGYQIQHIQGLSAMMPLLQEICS
Sequence of Paired box protein Pax-6 (Homo sapiens) (P26367 whole entry, looked up): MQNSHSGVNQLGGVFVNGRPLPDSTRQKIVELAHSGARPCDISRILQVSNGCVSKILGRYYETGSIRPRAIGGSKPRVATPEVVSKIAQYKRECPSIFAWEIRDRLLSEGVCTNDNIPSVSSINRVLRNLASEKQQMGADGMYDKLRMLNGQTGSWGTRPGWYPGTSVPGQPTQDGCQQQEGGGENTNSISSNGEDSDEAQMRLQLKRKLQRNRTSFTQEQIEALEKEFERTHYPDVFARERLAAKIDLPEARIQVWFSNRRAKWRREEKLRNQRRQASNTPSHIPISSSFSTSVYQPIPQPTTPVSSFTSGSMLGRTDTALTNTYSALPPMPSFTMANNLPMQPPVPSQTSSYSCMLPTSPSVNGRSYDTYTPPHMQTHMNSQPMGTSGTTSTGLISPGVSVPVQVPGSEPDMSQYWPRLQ
Sequence of Estrogen receptor (Homo sapiens) (P03372 whole entry, looked up, the tested form may be a part): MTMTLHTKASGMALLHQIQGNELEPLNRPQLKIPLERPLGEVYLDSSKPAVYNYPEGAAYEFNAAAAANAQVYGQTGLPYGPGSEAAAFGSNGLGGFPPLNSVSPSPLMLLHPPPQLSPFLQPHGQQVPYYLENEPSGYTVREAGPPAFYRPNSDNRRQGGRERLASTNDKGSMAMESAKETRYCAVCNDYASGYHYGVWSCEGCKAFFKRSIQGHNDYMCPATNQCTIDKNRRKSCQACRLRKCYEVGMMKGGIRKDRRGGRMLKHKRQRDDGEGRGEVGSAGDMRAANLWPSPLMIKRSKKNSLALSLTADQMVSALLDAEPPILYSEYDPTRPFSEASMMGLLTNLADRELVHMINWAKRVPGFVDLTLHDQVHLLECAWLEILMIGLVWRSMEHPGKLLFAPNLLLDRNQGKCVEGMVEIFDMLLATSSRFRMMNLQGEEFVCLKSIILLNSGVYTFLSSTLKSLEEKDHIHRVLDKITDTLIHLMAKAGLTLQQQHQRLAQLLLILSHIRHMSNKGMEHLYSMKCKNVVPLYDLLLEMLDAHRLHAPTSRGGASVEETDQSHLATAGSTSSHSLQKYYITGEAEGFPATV
Sequence of X-box-binding protein 1 (Homo sapiens) (P17861 whole entry, looked up): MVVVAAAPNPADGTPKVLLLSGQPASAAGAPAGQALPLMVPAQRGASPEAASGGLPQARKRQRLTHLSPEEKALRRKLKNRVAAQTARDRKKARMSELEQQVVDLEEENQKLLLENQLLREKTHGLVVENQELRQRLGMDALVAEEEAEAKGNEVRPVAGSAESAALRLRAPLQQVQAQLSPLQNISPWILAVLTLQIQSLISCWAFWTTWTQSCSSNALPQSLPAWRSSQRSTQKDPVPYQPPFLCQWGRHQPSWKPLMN
Sequence of Signal transducer and activator of transcription 3 (Homo sapiens) (P40763 whole entry, looked up): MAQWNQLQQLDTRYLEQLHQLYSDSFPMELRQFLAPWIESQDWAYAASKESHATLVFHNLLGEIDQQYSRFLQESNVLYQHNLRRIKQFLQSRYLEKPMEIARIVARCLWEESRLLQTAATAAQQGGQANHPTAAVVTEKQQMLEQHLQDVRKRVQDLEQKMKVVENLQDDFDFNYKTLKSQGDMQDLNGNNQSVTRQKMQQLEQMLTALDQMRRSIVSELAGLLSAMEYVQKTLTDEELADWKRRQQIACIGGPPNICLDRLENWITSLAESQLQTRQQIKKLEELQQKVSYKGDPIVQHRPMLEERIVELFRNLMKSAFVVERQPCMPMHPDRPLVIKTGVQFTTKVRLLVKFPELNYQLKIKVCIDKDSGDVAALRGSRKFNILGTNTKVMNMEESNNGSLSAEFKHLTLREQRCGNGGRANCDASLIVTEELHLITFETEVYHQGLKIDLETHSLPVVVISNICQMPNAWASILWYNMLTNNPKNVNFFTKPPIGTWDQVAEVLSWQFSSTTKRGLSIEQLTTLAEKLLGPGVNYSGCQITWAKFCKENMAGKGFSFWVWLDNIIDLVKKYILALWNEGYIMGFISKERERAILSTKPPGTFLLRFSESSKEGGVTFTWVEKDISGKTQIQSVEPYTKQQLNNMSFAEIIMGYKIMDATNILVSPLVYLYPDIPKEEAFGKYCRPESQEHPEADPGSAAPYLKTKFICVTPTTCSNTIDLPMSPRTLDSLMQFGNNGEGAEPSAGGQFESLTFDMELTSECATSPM
Sequence of Steroid hormone receptor ERR1 (Homo sapiens) (P11474 whole entry, looked up, the tested form may be a part): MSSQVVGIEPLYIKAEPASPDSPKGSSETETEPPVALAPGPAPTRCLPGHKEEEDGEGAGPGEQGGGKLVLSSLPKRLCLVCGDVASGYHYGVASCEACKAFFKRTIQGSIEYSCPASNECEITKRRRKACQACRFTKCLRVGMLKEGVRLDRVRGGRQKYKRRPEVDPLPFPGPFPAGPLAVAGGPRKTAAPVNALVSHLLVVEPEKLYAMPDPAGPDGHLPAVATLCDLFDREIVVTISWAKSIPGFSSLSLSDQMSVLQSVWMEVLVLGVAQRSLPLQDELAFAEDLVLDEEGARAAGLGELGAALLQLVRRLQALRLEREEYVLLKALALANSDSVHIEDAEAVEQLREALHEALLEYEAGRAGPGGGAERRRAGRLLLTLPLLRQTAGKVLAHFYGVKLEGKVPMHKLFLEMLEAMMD

As to `O=C(O)c1cccc(Cl)n1`, the outcome in [1], in [2], in assay [3], in assay [4], in [5] and in [6] was inactive. Moreover, the outcome in [7], in assay [8], in assay [9], in assay [10], in [11] and in assay [12] was inactive. The outcome in assay [13] and in [14] was inactive.

For `CCO[Si](CCC#N)(OCC)OCC`, the outcome in assay [1], in assay [2], in assay [15], in [4], in [5] and in [6] was inactive. In addition, the compound was classed as inactive in assay [16], in assay [7], in [9], in assay [10], in assay [12] and in [13]. Moreover, the outcome in assay [17] was inactive.

In the case of `COc1cc(OC)c2ccc(=O)oc2c1`, the compound was called inactive in assay [1], in [2], in [3], in assay [15], in assay [4] and in assay [6]. The result in assay [7], in [8], in assay [9], in assay [10], in assay [13] and in assay [17] was inactive.

As for `CC(O)CNCC(C)O` (stereo unspecified), the result in assay [1], in [2], in assay [3], in [15], in [4] and in assay [16] was inactive. Further, the call in assay [7], in assay [8], in [9], in [10], in [11] and in assay [18] was inactive. The call in [13] and in assay [17] was inactive.

On to `CC(=O)Nc1cc(S(=O)(=O)O)cc2cc(S(=O)(=O)O)c(N=Nc3ccccc3)c(O)c12`, for which the call in assay [1], in assay [2], in assay [3], in assay [15], in assay [4] and in assay [6] was inactive. Further, the outcome in assay [7], in [8], in assay [9], in assay [10], in assay [11] and in assay [18] was inactive. Besides, the outcome in [12], in [13] and in assay [17] was inactive.

In the case of `Cc1cc(O)c(C)c(C)c1O`, the compound was classed as inactive in assay [1], in assay [3], in assay [15], in assay [4], in [16] and in [7]. Besides, the outcome in assay [8], in assay [9], in assay [10], in assay [18], in assay [19] and in assay [13] was inactive. Besides, the figures for the AC50 in [2] and in assay [12] were 9.14 µM (active) and 21.2 µM (active), respectively.

With `NC(=O)NC(N)=O`, the compound was called inactive in assay [1], in [2], in [3], in assay [15], in [4] and in assay [5]. Moreover, the call in assay [16], in assay [7], in assay [8], in assay [9], in assay [12] and in assay [13] was inactive. In [17], the outcome was inactive.

In the case of `CC(C)(CO)CO`, the compound was classed as inactive in assay [1], in assay [2], in assay [15], in [4], in assay [5] and in assay [6]. Moreover, the outcome in assay [16], in [7], in assay [8], in assay [9], in assay [10] and in assay [19] was inactive. The result in assay [13] and in [14] was inactive.

Turning to `CNC(=C[N+](=O)[O-])NCCSCc1ccc(CN(C)C)o1`, the call in assay [1], in assay [2], in assay [3], in [15], in [4] and in assay [6] was inactive. The result in assay [16], in assay [7], in assay [8], in assay [9], in assay [11] and in assay [13] was inactive. Moreover, the compound was called inactive in assay [14] and in assay [17].

Take `CC(C)=CCCC(C)=CC(=O)O`: the compound was called inactive in assay [1], in [15], in assay [4], in [5], in assay [6] and in assay [16]. Besides, the call in assay [7], in assay [8], in [9], in assay [10], in assay [13] and in [17] was inactive. Further, the AC50 in assay [2] was 29.8 µM (active).
